Source: PubChem BioAssay
ERK AVP block = blocks ERK signaling stimulated by vasopressin | HEK293-V1b, vasopressin-stimulated pERK AlphaScreen | Potency, µM (highest dose often 57.5 µM), for inactives: top-dose activity, negative = inhibition, most hits filed as inhibitors | 72,000 tested, 0.99% active | AID 995; further: on the % scale 0 is the no-effect control and ±100 the full control effect; nearly all actives have a fitted effect of over 55% in size
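V1b-HEK293 cells; cpd 30 min 37C; 25 nM vasopressin 5 min; lyse 10 min; AlphaScreen beads 5 hr RT. Normalized to DMSO basal and 25 nM vasopressin; AC50 by Hill fit.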
Tau fil binding = binders of human tau filaments. 71,000 tested, 2% active. P10636. recombinant tau filaments, thioflavin S fluorescence, 15 h; filaments grown with octadecylsulfate alongside compound. Potency, µM (top dose mostly 57.1 µM), inactives show at the top dose activity change, negative = inhibition;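 further: on the % scale 0 is the no-effect control and ±100 the full control effect; actives lower thioflavin S fluorescence by blocking filaments or displacing dye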
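Thioflavine S fluorescence (ex 450, em 510 nm) reports filaments formed from 1 uM human tau plus 30 uM ODS over 15 h at 37 C (10 mM HEPES pH 7.4, 100 mM NaCl, 5 mM DTT); compounds displacing dye or blocking filaments lower signal.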
ALOX15 inhib = inhibitors of human 15-lipoxygenase (ALOX15); purified 15hLO-1, xylenol orange hydroperoxide absorbance; Potency, µM (top dose mostly 57.1 µM), without a hit: top-dose activity change, negative = inhibition, most hits filed as inhibitors; 74,000 tested, 1.4% active; AID 887; further: on the % scale 0 is the no-effect control and ±100 the full control effect; nearly all actives have a fitted effect of over 55% in size
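Purified human 15hLO-1 (40 nM) in 25 mM Hepes pH 7.5, 0.01% Triton X-100, preincubated 15 min RT with compound, then 50 uM arachidonic acid for 6 min. Hydroperoxide read by ferrous/xylenol orange, 30 min; 573/405 nm absorbance ratio gave progress.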
Caspase-1 inhib = caspase-1 (human) inhibition, allosteric or competitive; P29466; Caspase-1 enzyme, Ac-WEHD-AFC fluorogenic rate; Potency, µM (series often up to 57.5 µM), inactives show at the top dose activity change, negative = inhibition, hits mostly inhibitors; 75,000 tested, 0.03% active; AID 900;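 further: plate controls were vehicle for no effect and no substrate for full effect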
Casp7 inh = caspase-7 (human) inhibition, allosteric or competitive; AID 889; P55210; Potency, µM (titrated, usually from 57.5 µM), without a hit: top-dose activity change, negative = inhibition, usual class: inhibitors; recombinant caspase-7, Ac-DEVD-AFC fluorescence rate; 75,000 tested, 0.02% active; active means well fitted inhibition curve with a large enough effect in the main read-out, with a control signal flat, not every such curve was filed as active; inconclusive means small, poorly fitted or top-dose-only effect, or a change in a side signal; further: % of control where 0% means no effect
An asterisk follows results filed as active; ? = inconclusive; nt = not tested or not shown; ! = not active in a repeat; [ ] = another dose, or the depositor's remark. An excerpt weighted towards active compounds, which were near 3.9% of everything screened. Unless noted, the call rests on the fitted dose curve; in most records, active means well fitted curve in the direction sought with a large enough effect; inconclusive means small, poorly fitted or top-dose-only effect, or another doubt; inactive means no such curve, though single readings can be large; an effect the other way counts as inactive or inconclusive. Potency means the concentration at half of the fitted maximal effect.

SMILES | ERK AVP block | Tau fil binding | ALOX15 inhib | Caspase-1 inhib | Casp7 inh
Cc1nc2cnc(N(C)C)nc2n(C)c1=O | 16µM* | 53% | 0% | nt | ?
COc1ccc(NC(=O)c2cnn3c(C(F)(F)F)cc(-c4ccco4)nc23)cc1OC | -21% | 0.4µM* | 4%[11.4 µM] | -2% | 1%
Cc1ccc(-c2cc(C(F)(F)F)n3ncc(C(=O)NCc4ccco4)c3n2)cc1 | 6% | 17%[11.4 µM] | 10%[11.4 µM] | 0% | -3%
Cc1ccccc1-c1nccc(NCCN2CCOCC2)n1 | 8% | -7% | -27% | 1% | -4%
CC(=O)Nc1nc(C)c(-c2csc(Nc3ccc(O)cc3)n2)s1 | -5% | ? | 13µM* | 0% | -2%
Cc1cc(C)c2nc(-c3ccccn3)cc(C(=O)Nc3cc(C)on3)c2c1 | 2% | 230% | -5% | -3% | -4%
O=c1c(CCc2ccccc2)nc2cnc(N3CCOCC3)nc2n1C1CC1 | -14% | ? | -1% | -11% | -17%
COc1ccc(O)c(-c2c(-c3ccc(Cl)cc3)n[nH]c2C)c1 | ? | -23% | 25µM* | -1% | -4%
CN1CCN(S(=O)(=O)c2ccc(SCCOc3ccccc3)nc2)CC1 | 25µM* | -3% | -5% | -1% | 0%
O=c1c(-c2cccs2)nc2cncnc2n1Cc1ccccc1 | -24% | 120% | 7% | nt | ?
OC12CCCCC1C(c1ccc3c(c1)OCO3)N(Cc1ccc(F)cc1)CC2 (configuration not stated) | -24% | ? | -2% | -1% | 0%
CCCN1C(=O)c2cc(C(=O)O)ccc2C1O (configuration not stated) | nt | -13% | 20µM* | -9% | 0%
COc1cc2ccccc2cc1C(=O)Nc1ccc(N2CCN(C)CC2)cc1 | ? | 3.2µM* | 11% | -3% | -1%
O=C(Nc1ccc(N2CCN(C(=O)c3ccccc3)CC2)cc1)c1ccc(Br)o1 | ? | -27% | -10% | 0% | -2%
CCOc1cc2c(C#N)c(N3CCOCC3)nc(N)c2c(N)n1 | 16µM* | -6% | -1% | -15% | -14%
Cn1c(=O)[nH]c(=O)c2c1nc(SCC(=O)O)n2CCc1ccccc1 | -20% | 15% | 6.3µM* | -4% | -1%
N#Cc1sc2nc3c(c(-c4ccco4)c2c1N)CCCC3 | 80% | 3.2µM* | -29% | -15% | -13%
CN1CCN(c2nc3c(c(=O)n(C)c(=O)n3C)n2CCSc2nc3ccccc3s2)CC1 | nt | -18% | 1.6µM* | 2% | 1%
Cc1ccc(C(=O)CCNc2cccc(Br)c2)o1 | ? | -10% | 13µM* | -2% | 0%
O=C(Nc1ccccc1)N1CC=C(c2ccc(F)cc2)CC1 | -10% | -4% | ? | -4% | -3%
Cc1ccco1 | -22% | 10% | 0% | -1% | -2%
N#Cc1cccc(-c2cc(NCc3cccnc3)ncn2)c1 | -18% | 5% | 13% | 1% | -3%
O=C(Nc1ccc2c(c1)nc1n2CCN(C2CCCCC2)C1)c1ccco1 | -11% | 25µM* | -29% | ? | ?
O=c1c(-c2cccc(Cl)c2)nc2cncnc2n1Cc1ccccc1Cl | ? | 6.3µM* | 5% | -7% | -11%
CC(=O)NCCNc1ncncc1-c1ccc(N(C)C)cc1 | -20% | 6% | 13µM* | -1% | -3%
SMILES | ERK AVP block | Tau fil binding | ALOX15 inhib | Caspase-1 inhib | Casp7 inh
Oc1cc(O)c2c(c1)O[C@H](c1ccc(O)c(O)c1)[C@@H](O)C2 | -4% | ? | -7%[25.6 µM] | 0% | 0%
CCc1c(C)sc(NC(=O)c2cc(C)no2)c1C#N | -14% | -6% | -5% | -1% | 0%
COc1ccc(OC)c(S(=O)(=O)N2CCC(C(=O)Nc3cccc(C(F)(F)F)c3)CC2)c1 | 16µM* | -6% | -25% | -3% | -4%
CCN(Cc1cc2ccccc2[nH]c1=O)S(=O)(=O)c1ccccc1 | -14% | 13µM* | ? | 0% | -2%
Oc1ccccc1Nc1nc(NCC2CCCO2)c2ccccc2n1 (configuration not stated) | -13% | 78% | ? | -2% | 1%
O=C(Nc1cnn(C23CC4CC(CC(C4)C2)C3)c1)c1cnn2c(C(F)(F)F)cc(-c3ccco3)nc12 | ? | 2µM* | -9% | -5% | -6%
N#CC1=C(N)SC2(CCCCC2)SC1c1ccccc1 (configuration not stated) | -11% | 20µM* | 25µM* | -3% | -2%
CCOC(=O)c1sc(NC(=O)CSc2nnc(-c3ccco3)n2CC)c(C(=O)OCC)c1C | 9% | 94% | 6.3µM* | -4% | -13%
O=C(CC1N=C2c3ccccc3N=C(SCc3ccc(Cl)cc3)N2C1=O)NCc1ccco1 (configuration not stated) | 7% | -1% | 25µM* | -10% | -23%
CC(=O)OCC1OC(Oc2cc(OC(C)=O)c3c(=O)cc(-c4ccc(OC(C)=O)c(OC(C)=O)c4)oc3c2)C(OC(C)=O)C(OC(C)=O)C1OC(C)=O (configuration not stated) | -12% | nt | 7%[25.6 µM] | nt | ?
COC(=O)CC1C(C)(C)C(=O)C2CC3C4=CC(=O)OC(c5ccoc5)[C@]4(C)CCC3[C@@]1(C)C2=O (some centres not stated) | 7% | nt | 5% | 1% | 0%
CS(=O)(=O)N1CCC2(CCCN(c3ncccn3)C2)CC1 | -20% | 3% | ? | -3% | -2%
CN(C)c1ccc(-c2ccc3ncnc(-n4ccnc4)c3c2)cc1 | 31% | 3.2µM* | 10% | -15% | -20%
COc1ccccc1N1CCN(S(=O)(=O)c2ccc3c4c(cccc24)C(=O)N3C)CC1 | 4% | 25µM* | -6% | -9% | -9%
Cc1noc(C)c1CSc1nc2ccccc2c(=O)n1-c1ccccc1 | ? | 10% | -26% | -3% | -2%
CCOCCOC(=O)c1[nH]c2c(c1C)C(=O)CC(c1ccc(N(C)C)cc1)C2 (configuration not stated) | 25µM* | 48% | -5% | -5% | -1%
NCCSC[C@H](N)C(=O)O | 12%[11.5 µM] | 1%[11.4 µM] | 0%[11.4 µM] | -1%[11.5 µM] | 2%[11.5 µM]
c1ccc(CO[C@H]2NCCN2Cc2ccccc2)cc1 | -20%[11.5 µM] | -1%[11.4 µM] | -2%[11.4 µM] | 4%[11.5 µM] | 0%[11.5 µM]
COCCn1c(=O)c(-c2ccc(Cl)cc2)nc2cnc(Oc3ccccc3)nc21 | 5% | -6% | -3% | nt | ?
O=C(O)c1cc2nc3c(c(C(F)(F)F)n2n1)CCc1ccccc1-3 | -23% | -4%[11.4 µM] | -4%[11.4 µM] | -17% | -12%
O=C(CSc1nnc(-c2ccccc2)o1)N1CCN(c2ccccc2)CC1 | -9% | 10µM* | ? | -3% | -7%
O=C(Nc1ccc2ncccc2c1)Nc1ccc2ncccc2c1 | -11%[11.5 µM] | 3%[11.4 µM] | 1%[11.4 µM] | 0%[11.5 µM] | 2%[11.5 µM]
Oc1c(-c2cc(-c3ccco3)[nH]n2)ccc2ccccc12 | -15% | 16µM* | -18% | -2% | -9%
CCCCCCCCCCCCCC(=O)O | 5% | -24% | -15% | -2% | -9%
Cc1noc(C)c1-c1nccc(NCCN2CCOCC2)n1 | 13% | 4% | ? | 0% | -3%
CN(C)c1ccc(-c2nn3c(-c4ccncc4)nnc3s2)cc1 | -4% | -9% | 12% | 0% | -1%
c1coc(-c2nc3c4c5c(sc4ncn3n2)CCCC5)c1 | -18% | 8% | 1% | 1% | -1%
